Source: PubChem BioAssay AID1159580 (chemical genetic matrix, 2015)
“And” between values parts separate entries of the source, which are not always exact repeats. Identical values can stand only once. The whole screen tested about 5,500 compounds, of which about 2,000 (36%) were called active. Not shown: some 18% with an inconclusive outcome. Cut-off read from the data, not from the text of the source: active = normalized growth mostly below about 0.91 (no sharp cut-off); inconclusive = no clear call, values can overlap the other calls; inactive = mostly above about 0.92. The list shows a part of the results.

Experiment: chemical genetic growth profiling, strain panel (AID 1159580);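 note: tested at 20 µM; growth read once vehicle control cultures reached saturation at 30 °C; 1 = growth at the plate median or of vehicle wells; lower values mean less growth of the strain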
Conditions: growth OD

Measured: normalized growth

COc1ccc(Cc2nccc3cc(OC)c(OC)cc23)cc1OC
inactive: S. cerevisiae deletion strains, locus YJR066W, strain TOR1, hits give low values 0.975 | S. cerevisiae deletion strains, locus YJR075W, strain HOC1, hits give low values 0.995 | S. cerevisiae deletion strains, locus YKL009W, strain mrt4, hits give low values 0.984 | S. cerevisiae deletion strains, locus YKL068W, hits give low values 0.999 | S. cerevisiae deletion strains, locus YKL085W, strain MDH1 (second series), hits give low values 0.991 | S. cerevisiae deletion strains, locus YKL085W, strain MDH1, hits give low values 0.991 | S. cerevisiae deletion strains, locus YKL160W, strain elf1, hits give low values 1.02 | S. cerevisiae deletion strains, locus YKL190W, strain CNB1, hits give low values 1.01 | S. cerevisiae deletion strains, locus YKR001C, strain vps1, hits give low values 0.961 | S. cerevisiae deletion strains, locus YKR026C, strain gcn3, hits give low values 1 | S. cerevisiae deletion strains, locus YKR091W, strain srl3, hits give low values 0.998 | S. cerevisiae deletion strains, locus YLL001W, strain dnm1, hits give low values 1.01 | S. cerevisiae deletion strains, locus YLL026W, hits give low values 1 | S. cerevisiae deletion strains, locus YLL041C, strain sdh2, hits give low values 1 | S. cerevisiae deletion strains, locus YLR027C, strain aat2, hits give low values 0.994 | S. cerevisiae deletion strains, locus YLR039C, strain RIC1, hits give low values 1 | S. cerevisiae deletion strains, locus YLR058C, strain SHM2, hits give low values 1.02 | S. cerevisiae deletion strains, locus YLR102C, strain apc9, hits give low values 0.988 | S. cerevisiae deletion strains, locus YLR113W, strain HOG1, hits give low values 0.975 | S. cerevisiae deletion strains, locus YLR221C, strain rsa3, hits give low values 1.01 | S. cerevisiae deletion strains, locus YLR258W, strain gsy2, hits give low values 1 | S. cerevisiae deletion strains, locus YLR262C, strain YPT6 (second series), hits give low values 1.01 | S. cerevisiae deletion strains, locus YLR262C, strain YPT6, hits give low values 1.01 | S. cerevisiae deletion strains, locus YLR268W, strain sec22, hits give low values 0.967 | S. cerevisiae deletion strains, locus YLR320W, strain mms22, hits give low values 1.01 | S. cerevisiae deletion strains, locus YLR330W, strain CHS5, hits give low values 1.01 | S. cerevisiae deletion strains, locus YLR342W, strain FKS1 (second series), hits give low values 0.996 | S. cerevisiae deletion strains, locus YLR342W, strain FKS1, hits give low values 1.01 | S. cerevisiae deletion strains, locus YLR357W, strain rsc2, hits give low values 0.972 | S. cerevisiae deletion strains, locus YLR370C, strain arc18, hits give low values 0.992 | S. cerevisiae deletion strains, locus YLR371W, strain rom2, hits give low values 0.999 | S. cerevisiae deletion strains, locus YLR384C, strain iki3, hits give low values 1 | S. cerevisiae deletion strains, locus YLR418C, strain cdc73, hits give low values 0.933 | S. cerevisiae deletion strains, locus YML016C, strain PPZ1, hits give low values 1.01 | S. cerevisiae deletion strains, locus YML032C, strain rad52, hits give low values 0.977 | S. cerevisiae deletion strains, locus YML120C, strain ndi1, hits give low values 1 | S. cerevisiae deletion strains, locus YML124C, strain tub3, hits give low values 0.988 | S. cerevisiae deletion strains, locus YMR058W, strain fet3, hits give low values 1.01 | S. cerevisiae deletion strains, locus YMR078C, strain ctf18, hits give low values 0.991 | S. cerevisiae deletion strains, locus YMR125W, strain sto1, hits give low values 0.994 | S. cerevisiae deletion strains, locus YMR129W, hits give low values 0.998 | S. cerevisiae deletion strains, locus YMR205C, strain PFK2, hits give low values 1.02 | S. cerevisiae deletion strains, locus YMR223W, strain ubp8, hits give low values 0.987 | S. cerevisiae deletion strains, locus YMR231W, strain pep5, hits give low values 1.01 | S. cerevisiae deletion strains, locus YMR307W, strain GAS1, hits give low values 0.988 and 0.997 | S. cerevisiae deletion strains, locus YNL067W, strain RPL9B, hits give low values 1.01 | S. cerevisiae deletion strains, locus YNL071W, strain lat1, hits give low values 1 | S. cerevisiae deletion strains, locus YNL128W, strain TEP1, hits give low values 1.01 and 0.977 | S. cerevisiae deletion strains, locus YNL153C, strain GIM3, hits give low values 1.01 | S. cerevisiae deletion strains, locus YNL175C, strain NOP13, hits give low values 0.988 | S. cerevisiae deletion strains, locus YNL183C, strain NPR1, hits give low values 0.946 | S. cerevisiae deletion strains, locus YNL197C, strain WHI3, hits give low values 0.996 | S. cerevisiae deletion strains, locus YNL209W, strain ssb2, hits give low values 1 | S. cerevisiae deletion strains, locus YNL224C, strain SQS1, hits give low values 0.993 | S. cerevisiae deletion strains, locus YNL233W, strain BNI4, hits give low values 1.02 | S. cerevisiae deletion strains, locus YNL248C, strain rpa49, hits give low values 0.992 | S. cerevisiae deletion strains, locus YNL250W, strain rad50, hits give low values 0.985 | S. cerevisiae deletion strains, locus YNL271C, strain bni1, hits give low values 0.982 | S. cerevisiae deletion strains, locus YNL298W, strain CLA4, hits give low values 0.999 | S. cerevisiae deletion strains, locus YNL307C, strain MCK1, hits give low values 0.98 | S. cerevisiae deletion strains, locus YNL322C, strain KRE1 (second series), hits give low values 1.01 | S. cerevisiae deletion strains, locus YNR049C, strain mso1, hits give low values 0.999 | S. cerevisiae deletion strains, locus YNR052C, strain pop2, hits give low values 0.986 | S. cerevisiae deletion strains, locus YOL006C, strain TOP1, hits give low values 1.02 | S. cerevisiae deletion strains, locus YOL012C, strain htz1 1.11 | S. cerevisiae deletion strains, locus YOL147C, strain pex11, hits give low values 0.988 | S. cerevisiae deletion strains, locus YOR001W, strain rrp6, hits give low values 0.965 | S. cerevisiae deletion strains, locus YOR061W, strain CKA2, hits give low values 1.01 | S. cerevisiae deletion strains, locus YOR069W, strain VPS5, hits give low values 1.01 | S. cerevisiae deletion strains, locus YOR070C, strain gyp1, hits give low values 0.999 | S. cerevisiae deletion strains, locus YOR080W, strain dia2, hits give low values 0.997 | S. cerevisiae deletion strains, locus YOR083W, strain WHI5 (second series), hits give low values 1 | S. cerevisiae deletion strains, locus YOR083W, strain WHI5, hits give low values 1.03 | S. cerevisiae deletion strains, locus YOR106W, strain vam3, hits give low values 1.02 | S. cerevisiae deletion strains, locus YOR136W, strain idh2, hits give low values 0.998 | S. cerevisiae deletion strains, locus YOR144C, strain elg1, hits give low values 1 | S. cerevisiae deletion strains, locus YOR184W, strain ser1, hits give low values 0.984 | S. cerevisiae deletion strains, locus YOR231W, strain MKK1, hits give low values 0.984 | S. cerevisiae deletion strains, locus YOR265W, strain rbl2, hits give low values 1 | S. cerevisiae deletion strains, locus YOR270C, strain vph1, hits give low values 0.998 | S. cerevisiae deletion strains, locus YOR290C, strain snf2, hits give low values 0.993 | S. cerevisiae deletion strains, locus YOR316C, strain cot1, hits give low values 1 | S. cerevisiae deletion strains, locus YPL051W, strain arl3, hits give low values 0.998 | S. cerevisiae deletion strains, locus YPL055C, strain LGE1, hits give low values 0.983 | S. cerevisiae deletion strains, locus YPL078C, strain atp4, hits give low values 0.998 | S. cerevisiae deletion strains, locus YPL106C, strain sse1, hits give low values 1 | S. cerevisiae deletion strains, locus YPL240C, strain hsp82, hits give low values 1.01 | S. cerevisiae deletion strains, locus YPL241C, strain CIN2, hits give low values 1.01 | S. cerevisiae deletion strains, locus YPL256C, strain CLN2, hits give low values 1.02 | S. cerevisiae deletion strains, locus YPR119W, strain clb2, hits give low values 0.99 | S. cerevisiae deletion strains, locus YPR141C, strain kar3, hits give low values 0.988 | S. cerevisiae deletion strains, locus YPR163C, strain tif3, hits give low values 0.974 | S. cerevisiae deletion strains, locus YPR167C, strain met16, hits give low values 0.991 | S. cerevisiae deletion strains, strain wtn01, hits give low values 0.985 | S. cerevisiae strains, strain wild type, hits give low values 1.01
